# Laboratory results: the supplement of paper PMC12819154, “High-throughput peptide-centric local stability assay extends protein–ligand identification to membrane proteins, tissues and bacteria” (Nature Structural & Molecular Biology, 2025)
# Compound: CN[C@@H]1C[C@H]2O[C@@](C)([C@@H]1OC)n1c3ccccc3c3c4c(c5c6ccccc6n2c5c31)C(=O)NC4 [staurosporine]
# Test: log2 fold change of tryptic peptide abundance, ligand vs vehicle (limited proteolysis) (log2 ratio); higher = more trypsin-susceptible (destabilized)
# Conditions: ligand concentration: 20 uM; sample: mouse liver crude lysate; replicate design: treated separately
# Sequence of UniProt Q9EPE9 (Q9EPE9 whole entry): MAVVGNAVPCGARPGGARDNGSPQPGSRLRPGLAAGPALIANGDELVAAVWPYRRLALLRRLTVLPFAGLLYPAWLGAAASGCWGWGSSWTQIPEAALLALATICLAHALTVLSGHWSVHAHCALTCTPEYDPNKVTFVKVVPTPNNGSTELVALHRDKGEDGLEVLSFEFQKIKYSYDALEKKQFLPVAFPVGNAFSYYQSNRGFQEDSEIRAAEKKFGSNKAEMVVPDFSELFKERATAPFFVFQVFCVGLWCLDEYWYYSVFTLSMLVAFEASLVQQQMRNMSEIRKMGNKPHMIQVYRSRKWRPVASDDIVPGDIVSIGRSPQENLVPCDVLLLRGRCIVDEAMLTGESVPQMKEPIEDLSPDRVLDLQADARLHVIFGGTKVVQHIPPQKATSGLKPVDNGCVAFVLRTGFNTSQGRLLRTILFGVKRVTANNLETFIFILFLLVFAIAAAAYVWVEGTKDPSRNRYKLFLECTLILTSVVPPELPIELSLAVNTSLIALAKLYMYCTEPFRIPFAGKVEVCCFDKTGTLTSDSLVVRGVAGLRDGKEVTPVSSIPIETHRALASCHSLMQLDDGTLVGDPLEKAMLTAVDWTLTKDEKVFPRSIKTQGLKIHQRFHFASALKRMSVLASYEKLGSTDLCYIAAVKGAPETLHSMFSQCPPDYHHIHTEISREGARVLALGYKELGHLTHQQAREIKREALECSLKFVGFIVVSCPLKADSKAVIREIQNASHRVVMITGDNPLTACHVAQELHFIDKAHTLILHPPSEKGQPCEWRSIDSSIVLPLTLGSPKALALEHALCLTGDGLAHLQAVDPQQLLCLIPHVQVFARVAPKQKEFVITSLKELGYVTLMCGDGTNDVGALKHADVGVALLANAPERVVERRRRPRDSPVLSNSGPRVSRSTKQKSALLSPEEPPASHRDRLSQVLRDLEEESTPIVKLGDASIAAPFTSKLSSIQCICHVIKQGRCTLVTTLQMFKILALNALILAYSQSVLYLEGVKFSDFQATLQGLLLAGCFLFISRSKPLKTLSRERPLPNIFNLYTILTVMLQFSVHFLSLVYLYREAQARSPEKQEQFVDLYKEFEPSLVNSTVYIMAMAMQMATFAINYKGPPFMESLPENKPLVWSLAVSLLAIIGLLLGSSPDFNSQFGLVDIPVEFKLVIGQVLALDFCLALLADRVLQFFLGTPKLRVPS
# Sequence of UniProt Q6PDN3 (Q6PDN3 whole entry): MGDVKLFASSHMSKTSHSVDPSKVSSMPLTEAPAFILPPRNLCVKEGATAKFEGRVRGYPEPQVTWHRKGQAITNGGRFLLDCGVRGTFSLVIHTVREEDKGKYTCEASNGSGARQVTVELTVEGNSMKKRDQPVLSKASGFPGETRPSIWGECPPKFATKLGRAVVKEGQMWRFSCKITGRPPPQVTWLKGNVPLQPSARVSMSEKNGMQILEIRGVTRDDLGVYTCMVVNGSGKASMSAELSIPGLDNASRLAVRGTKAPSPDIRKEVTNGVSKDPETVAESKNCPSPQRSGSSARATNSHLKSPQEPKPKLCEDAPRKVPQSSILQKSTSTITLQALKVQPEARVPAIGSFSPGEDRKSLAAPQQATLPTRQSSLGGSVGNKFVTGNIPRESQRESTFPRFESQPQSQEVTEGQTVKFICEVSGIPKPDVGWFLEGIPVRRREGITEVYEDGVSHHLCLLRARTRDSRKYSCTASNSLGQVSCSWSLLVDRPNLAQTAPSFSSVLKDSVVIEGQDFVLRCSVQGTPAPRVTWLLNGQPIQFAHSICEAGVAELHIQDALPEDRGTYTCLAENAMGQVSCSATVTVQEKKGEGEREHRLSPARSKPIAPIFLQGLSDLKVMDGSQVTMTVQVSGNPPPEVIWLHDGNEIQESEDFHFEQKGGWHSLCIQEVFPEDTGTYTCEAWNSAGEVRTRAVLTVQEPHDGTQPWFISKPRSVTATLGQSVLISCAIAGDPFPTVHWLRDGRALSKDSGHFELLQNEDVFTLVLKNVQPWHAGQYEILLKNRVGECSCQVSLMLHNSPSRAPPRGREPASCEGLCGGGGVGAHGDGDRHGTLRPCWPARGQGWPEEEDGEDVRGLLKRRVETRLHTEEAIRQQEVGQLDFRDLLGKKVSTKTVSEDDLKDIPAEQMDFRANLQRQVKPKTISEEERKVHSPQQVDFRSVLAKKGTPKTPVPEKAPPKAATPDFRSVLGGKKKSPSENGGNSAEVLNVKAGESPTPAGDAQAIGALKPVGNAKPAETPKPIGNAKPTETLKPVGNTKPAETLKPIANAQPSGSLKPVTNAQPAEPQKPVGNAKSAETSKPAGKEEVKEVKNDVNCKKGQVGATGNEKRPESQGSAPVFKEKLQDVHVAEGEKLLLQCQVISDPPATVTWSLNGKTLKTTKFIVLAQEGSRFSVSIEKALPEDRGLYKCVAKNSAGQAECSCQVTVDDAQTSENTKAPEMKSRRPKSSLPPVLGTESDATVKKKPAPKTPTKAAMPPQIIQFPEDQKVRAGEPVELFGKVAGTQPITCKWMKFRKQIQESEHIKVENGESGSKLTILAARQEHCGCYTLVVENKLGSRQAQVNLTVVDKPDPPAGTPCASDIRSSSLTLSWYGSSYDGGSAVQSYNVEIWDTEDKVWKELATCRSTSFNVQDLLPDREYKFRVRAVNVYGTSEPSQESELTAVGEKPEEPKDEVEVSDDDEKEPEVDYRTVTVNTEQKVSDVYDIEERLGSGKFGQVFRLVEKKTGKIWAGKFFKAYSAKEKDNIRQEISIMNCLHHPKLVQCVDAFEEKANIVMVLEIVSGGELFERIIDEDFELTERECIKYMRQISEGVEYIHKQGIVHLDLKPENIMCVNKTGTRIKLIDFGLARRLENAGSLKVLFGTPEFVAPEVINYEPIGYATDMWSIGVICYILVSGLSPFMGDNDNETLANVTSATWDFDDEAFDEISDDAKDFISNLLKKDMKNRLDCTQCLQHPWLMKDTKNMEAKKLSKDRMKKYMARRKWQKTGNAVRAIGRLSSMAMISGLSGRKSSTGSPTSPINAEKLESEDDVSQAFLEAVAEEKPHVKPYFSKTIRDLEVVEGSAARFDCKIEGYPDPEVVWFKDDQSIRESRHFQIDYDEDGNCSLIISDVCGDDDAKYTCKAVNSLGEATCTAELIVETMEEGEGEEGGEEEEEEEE
# Sequence of UniProt Q80UW5 (Q80UW5 whole entry): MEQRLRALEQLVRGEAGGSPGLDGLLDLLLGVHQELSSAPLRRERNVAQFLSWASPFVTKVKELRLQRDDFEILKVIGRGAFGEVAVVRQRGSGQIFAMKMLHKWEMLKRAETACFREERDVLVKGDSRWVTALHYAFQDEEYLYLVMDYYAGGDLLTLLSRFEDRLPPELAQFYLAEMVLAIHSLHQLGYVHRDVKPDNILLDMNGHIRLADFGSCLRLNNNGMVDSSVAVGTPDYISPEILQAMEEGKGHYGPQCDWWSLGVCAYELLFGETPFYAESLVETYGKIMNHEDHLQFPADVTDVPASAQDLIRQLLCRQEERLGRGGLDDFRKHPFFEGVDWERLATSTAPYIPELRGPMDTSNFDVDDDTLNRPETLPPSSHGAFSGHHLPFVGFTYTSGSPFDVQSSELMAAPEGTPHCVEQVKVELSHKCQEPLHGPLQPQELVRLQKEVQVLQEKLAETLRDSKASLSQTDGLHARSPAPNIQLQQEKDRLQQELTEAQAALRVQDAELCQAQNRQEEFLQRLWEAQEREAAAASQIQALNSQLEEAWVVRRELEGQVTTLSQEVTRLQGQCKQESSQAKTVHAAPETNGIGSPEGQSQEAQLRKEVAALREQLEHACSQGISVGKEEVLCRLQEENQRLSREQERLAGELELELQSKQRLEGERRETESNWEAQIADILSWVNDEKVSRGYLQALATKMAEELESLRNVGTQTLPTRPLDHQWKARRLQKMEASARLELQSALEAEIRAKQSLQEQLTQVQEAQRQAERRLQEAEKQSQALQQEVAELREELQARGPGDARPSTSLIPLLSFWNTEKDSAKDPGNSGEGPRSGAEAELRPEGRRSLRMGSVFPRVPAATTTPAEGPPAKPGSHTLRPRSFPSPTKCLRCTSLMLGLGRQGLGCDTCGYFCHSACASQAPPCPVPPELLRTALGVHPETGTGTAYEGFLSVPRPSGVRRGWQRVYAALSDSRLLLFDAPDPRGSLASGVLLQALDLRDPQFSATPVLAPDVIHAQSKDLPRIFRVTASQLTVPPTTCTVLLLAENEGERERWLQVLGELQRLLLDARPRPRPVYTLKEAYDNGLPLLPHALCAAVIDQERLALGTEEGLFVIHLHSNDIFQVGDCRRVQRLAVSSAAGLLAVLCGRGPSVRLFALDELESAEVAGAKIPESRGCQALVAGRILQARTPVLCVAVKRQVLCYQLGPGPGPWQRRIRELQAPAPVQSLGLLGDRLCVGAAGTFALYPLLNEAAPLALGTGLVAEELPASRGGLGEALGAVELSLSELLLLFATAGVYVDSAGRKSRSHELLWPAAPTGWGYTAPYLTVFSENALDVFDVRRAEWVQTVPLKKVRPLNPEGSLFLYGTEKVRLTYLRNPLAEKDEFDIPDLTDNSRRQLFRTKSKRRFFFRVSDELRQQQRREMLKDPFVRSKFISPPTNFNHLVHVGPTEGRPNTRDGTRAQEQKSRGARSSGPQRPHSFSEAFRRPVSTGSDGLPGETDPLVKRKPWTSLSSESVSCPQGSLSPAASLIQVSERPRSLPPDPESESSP
# Sequence of UniProt Q03147 (Q03147 whole entry): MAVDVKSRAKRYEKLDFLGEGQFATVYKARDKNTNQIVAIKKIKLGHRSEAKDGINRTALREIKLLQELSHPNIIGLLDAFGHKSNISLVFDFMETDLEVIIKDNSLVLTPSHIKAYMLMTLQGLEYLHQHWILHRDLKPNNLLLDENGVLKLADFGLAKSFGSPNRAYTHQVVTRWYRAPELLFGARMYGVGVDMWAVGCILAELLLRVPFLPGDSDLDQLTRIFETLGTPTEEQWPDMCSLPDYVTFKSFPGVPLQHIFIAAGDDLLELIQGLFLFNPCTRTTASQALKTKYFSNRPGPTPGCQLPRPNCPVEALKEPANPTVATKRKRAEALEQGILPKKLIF
row,Target,log2 fold change
1,"UniProt Q03147 (peptide sequence: DKNTNQIVAIKK, peptide start residue: 31)",-2.43
2,"UniProt O35488 (peptide sequence: YELIKYDVEKDEPVR, peptide start residue: 394)",0.821
3,"UniProt Q80ZM8 (peptide sequence: YFNPCYATAR, peptide start residue: 227)",1.12
4,"UniProt Q8VDM4 (peptide sequence: SETELKDTYAR, peptide start residue: 546)",-1.29
5,"UniProt Q04735 (peptide sequence: LEHEEGAPCTAIR, peptide start residue: 154)",-2.38
6,"UniProt P52332 (peptide sequence: NVLVESEHQVK, peptide start residue: 1007)",-2.98
7,"UniProt P53395 (peptide sequence: DRTEPVTGFQK, peptide start residue: 251)",0.423
8,"UniProt P31750 (peptide sequence: HPFLTALK, peptide start residue: 209)",-1.6
9,"UniProt Q8BK48 (peptide sequence: DFRPPYVK, peptide start residue: 447)",-1.1
10,"UniProt Q6PDN3 (peptide sequence: VSDVYDIEER, peptide start residue: 1482)",-1.2
11,"UniProt P22315 (peptide sequence: LFLDRDLMTLPIQNK, peptide start residue: 91)",-1.03
12,"UniProt Q8CC86 (peptide sequence: VCLYLGLEEQEPHPGER, peptide start residue: 253)",-0.575
13,"UniProt Q8JZR0 (peptide sequence: GYLKDPEK, peptide start residue: 503)",0.616
14,"UniProt Q9D6U8 (peptide sequence: HESLTSLNLER, peptide start residue: 130)",0.435
15,"UniProt Q5M8N4 (peptide sequence: LGLGGPIGSGR, peptide start residue: 177)",-0.493
16,"UniProt A6X919 (peptide sequence: AGTAAPAPDGLAGR, peptide start residue: 60)",0.335

row,Target,log2 fold change
1,"UniProt P47911 (peptide sequence: HQEGEIFDTEK, peptide start residue: 235)",0.281
2,"UniProt Q3UU96 (peptide sequence: LHREDFEILK, peptide start residue: 72)",-1.65
3,"UniProt Q80UW5 (peptide sequence: GAFGEVAVVR, peptide start residue: 80)",-1.9
4,"UniProt P83510 (peptide sequence: NIATYYGAFIK, peptide start residue: 81)",-0.608
5,"UniProt Q6XUX1 (peptide sequence: SLQDVLLHR, peptide start residue: 640)",-1.84
6,"UniProt Q4LDG0 (peptide sequence: NQPFLGYR, peptide start residue: 501)",0.345
7,"UniProt O70503 (peptide sequence: IQKPTLDKPSAETFVK, peptide start residue: 242)",0.192
8,"UniProt P16331 (peptide sequence: RKQFADIAYNYR, peptide start residue: 158)",-0.336
9,"UniProt Q91Y86 (peptide sequence: MLVIDASKR, peptide start residue: 301)",-1.79
10,"UniProt Q7TMR0 (peptide sequence: AHNAFDPSSVLLSR, peptide start residue: 459)",0.784
11,"UniProt Q5EG47 (peptide sequence: DLKPENVLLDAHMNAK, peptide start residue: 150)",-4.22
12,"UniProt P31532 (peptide sequence: KYFQGLLNR, peptide start residue: 81)",0.505
13,"UniProt Q9EPE9 (peptide sequence: EVTPVSSIPIETHR, peptide start residue: 553)",-0.718
14,"UniProt Q9QZL0 (peptide sequence: DLKPSNILLDPELHAK, peptide start residue: 143)",-1.1
15,"UniProt Q63932 (peptide sequence: ISELGAGNGGVVTK, peptide start residue: 75)",-0.512
